Out of some 3,200 compounds screened, about 75 (2%) showed an effect of 50% or more. The sample holds strong results, similar compounds and a random draw of the others, so the mix is not that of the screen.
Each compound was assayed on T1, S. aureus MSSA476. Conditions: relative growth, OD600, TSB; 25 µM; inhibitor.
T1 construct: MSSA476
Design: species or system S. aureus MSSA476 (TSB) or V. cholerae SAD30 (LB); 384-well bacterial growth screen at 25 uM, OD600 relative to DMSO control
In the case of `O=C(CCl)c1cn(-c2ccc(F)cc2)nn1` [10-F05], the “% of control remaining” value is reported as 0%. For `N#CC(=Cc1ccc(F)c(F)c1)C(=O)NC1CCCCC1` [9-J22, 2-cyano-N-cyclohexyl-3-(3,4-difluorophenyl)prop-2-enamide], the “% of control remaining” value was 94.0824%. With `CCN(Cc1ccccc1)C(=O)CCl` [6-O21, N-benzyl-2-chloro-N-ethylacetamide] the “% of control remaining” value was 79.9024%. For `O=C1C=CC(=O)N1c1ccc(F)c(Cl)c1` [10-D15, 1-(3-chloro-4-fluorophenyl)-2,5-dihydro-1H-pyrrole-2,5-dione], the “% of control remaining” value was 109.688%. `C=CC(=O)N(CC)CC(=O)N1CCCC1c1ccc(F)cc1C` (centres unmarked) [2-F08, N-ethyl-N-{2-[2-(4-fluoro-2-methylphenyl)pyrrolidin-1-yl]-2-oxoethyl}prop-2-enamide] was tested, and the “% of control remaining” value was 97.1279%. `CCN1C(=O)CC[C@H](CNC(=O)C(C)Cl)[C@H]1c1cnn(C)c1` (mixture of isomers) [6-L13, rac-2-chloro-N-{[(2R,3S)-1-ethyl-2-(1-methyl-1H-pyrazol-4-yl)-6-oxopiperidin-3-yl]methyl}propanamide] was tested, and the “% of control remaining” value was 89.122%. `Cc1cc(C(=O)CCl)c(C)n1-c1ccc(C(C)C)cc1` [10-J12, 2-chloro-1-{2,5-dimethyl-1-[4-(propan-2-yl)phenyl]-1H-pyrrol-3-yl}ethan-1-one] was tested, and the “% of control remaining” value was 5.3125%. In the case of `CS(=O)(=O)NCCc1ccc(C(=O)CCl)cc1` [10-D06, N-{2-[4-(2-chloroacetyl)phenyl]ethyl}methanesulfonamide], the “% of control remaining” value is reported as 79.375%. With `N#CC(=Cc1c(F)cccc1F)C(=O)NCCc1ccccc1` [8-D18, 2-cyano-3-(2,6-difluorophenyl)-N-(2-phenylethyl)prop-2-enamide] the “% of control remaining” value was 118.174%. `Cc1cccc(-n2cc(C(=O)CCl)nn2)c1` [10-L07] was tested, and the “% of control remaining” value was 0%. For `CCc1cc(SC#N)cc(C)c1NC(=O)CCl` [4-M04, 2-chloro-N-[4-(cyanosulfanyl)-2-ethyl-6-methylphenyl]acetamide], the “% of control remaining” value was 101.382%. For `CCn1ccc(CN(C)C(=O)CCl)n1` [5-K06, 2-chloro-N-[(1-ethyl-1H-pyrazol-3-yl)methyl]-N-methylacetamide], the “% of control remaining” value was 77.5956%. `Cc1cc(C(=O)CCl)c(C)n1-c1ccon1` [10-F06, 2-chloro-1-[2,5-dimethyl-1-(1,2-oxazol-3-yl)-1H-pyrrol-3-yl]ethan-1-one] was tested, and the “% of control remaining” value was 106.875%. For `C=CC(=O)N1CCC(C(=O)NCc2ncnn2CC)CC1` [3-P03, N-[(1-ethyl-1H-1,2,4-triazol-5-yl)methyl]-1-(prop-2-enoyl)piperidine-4-carboxamide], the “% of control remaining” value was 135.829%.

— article PMC11995724, “Antibiotic target discovery by integrated phenotypic and activity-based profiling of electrophilic fragments” (Cell chemical biology, 2025)
